Source: PubChem BioAssay
VDR inhibitor: vitamin D3 receptor (human) inhibition; P11473; actives 0.93% (n = 400,000); AID 504847; VDR-SRC2-3 peptide fluorescence polarization, 2 h; Potency, µM, hits mostly inhibitors
Target sequence (P11473 whole entry, looked up): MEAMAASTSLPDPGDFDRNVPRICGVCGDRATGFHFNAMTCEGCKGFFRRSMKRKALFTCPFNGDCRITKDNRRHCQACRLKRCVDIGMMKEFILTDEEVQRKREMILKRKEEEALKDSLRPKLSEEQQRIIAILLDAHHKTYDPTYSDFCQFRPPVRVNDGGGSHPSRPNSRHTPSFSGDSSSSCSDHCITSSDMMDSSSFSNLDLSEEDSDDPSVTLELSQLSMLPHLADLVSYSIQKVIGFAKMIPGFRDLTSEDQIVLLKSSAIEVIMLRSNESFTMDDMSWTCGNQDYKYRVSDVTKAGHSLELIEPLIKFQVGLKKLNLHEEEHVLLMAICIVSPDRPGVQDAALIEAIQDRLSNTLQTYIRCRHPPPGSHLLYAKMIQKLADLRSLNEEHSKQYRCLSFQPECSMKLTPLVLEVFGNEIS
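Compounds are added to VDR with labelled SRC2-3 coactivator peptide and held 2 h at room temperature. Inhibition of the VDR–peptide interaction is then read as a change in fluorescence polarization.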
Vif-A3G inh: Vif-A3G binding inhibition; HeLa A3G-eYFP + Vif (tagged APOBEC3G with the HIV-1 protein that degrades it), YFP fluorescence, overnight; actives 0.076% (n = 410,000); AID 602310; Q9HC16; Potency, µM (doses to about 46.1 µM), most hits filed as inhibitors; note: nearly all actives have a fitted effect of over 60% in size
Target sequence (Q9HC16 whole entry, looked up): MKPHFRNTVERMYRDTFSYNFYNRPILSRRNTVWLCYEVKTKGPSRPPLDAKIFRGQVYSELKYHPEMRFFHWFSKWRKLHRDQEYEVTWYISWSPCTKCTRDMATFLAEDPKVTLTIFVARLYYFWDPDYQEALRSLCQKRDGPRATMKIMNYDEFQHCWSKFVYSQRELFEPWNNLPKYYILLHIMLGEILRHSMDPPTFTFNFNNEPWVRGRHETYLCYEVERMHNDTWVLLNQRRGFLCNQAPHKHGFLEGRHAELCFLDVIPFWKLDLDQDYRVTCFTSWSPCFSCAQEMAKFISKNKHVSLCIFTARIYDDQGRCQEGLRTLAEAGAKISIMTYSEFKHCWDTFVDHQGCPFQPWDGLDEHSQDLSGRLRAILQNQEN
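HeLa cells stably expressing Vif and C-terminally eYFP-tagged A3G, seeded overnight at 37 deg C, then exposed to compound by pintool overnight at 37 deg C. Rise in yellow fluorescence (Ex 488/Em 500-530, Acumen) marks blocked Vif-driven A3G degradation.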
Vif-APOBEC3F blk: blocks the Vif interaction with APOBEC3F. actives 0.2% (n = 390,000). Potency, µM (doses to about 46.1 µM). HeLa A3F-eYFP + Vif (tagged APOBEC3F with the HIV-1 protein that degrades it), YFP fluorescence increase; note: nearly all actives have a fitted effect of over 65% in size
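HeLa cells stably expressing A3F-eYFP plus Vif, plated and incubated overnight at 37 deg C, then exposed to compounds overnight at 37 deg C. Blocked degradation read as raised yellow fluorescence (Ex 488/Em 500-530).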
TSHR antagonist: human thyrotropin receptor antagonism; P16473; TSHR-expressing cells, TSH-stimulated cAMP HTRF, 2 h; stronger effect = lower value; activity change, negative = inhibition, % at 11.5 µM; actives 0.2% (n = 330,000);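 active = activity change below a set negative limit, meaning inhibition stronger than a set level, cut at about -70% in these data; inconclusive = activity change between two set negative limits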
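Freshly harvested TSHR cells receive pin-tooled compound, then EC80 TSH at 4nM final. After 2 hours at 37 deg C, antibody in lysis buffer and cAMP-d2 are added; 30 minutes at ambient temperature precede the HTRF read.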
PLK1 PBD inh: blocks phosphopeptide binding to human PLK1 polo-box domain. P53350. Plk1 PBD binding of FITC phosphopeptide, fluorescence polarization. Potency, µM, hits mostly inhibitors. actives 2.8% (n = 360,000). AID 720504; note: series mostly up to about 57 µM; nearly all actives have a fitted effect of over 65% in size
Each line names hits and unclear results; the compound was inactive in the other large screens. An excerpt weighted towards active compounds, which were near 3.1% of everything screened. Unless noted, calls come from the whole dose curve; as a rule, active = well fitted curve in the direction sought with a large enough effect; inconclusive = small, poorly fitted or top-dose-only effect, or another doubt; inactive = no such curve, though single readings can be large; an effect the other way counts as inactive or inconclusive.

Cc1nnc(SCC(=O)c2c(N)n(C)c(=O)n(C)c2=O)[nH]c1=O	PLK1 PBD inh 24µM
S=c1[nH]nc(COc2ccccc2)n1/N=C/c1ccc(Br)cc1	PLK1 PBD inh 27µM
O=C(COC(=O)c1ccc(O)cc1)Nc1cccc(S(=O)(=O)NC2=NCCCCC2)c1	none
COCCSc1ccccc1C(=O)Nc1nnc(COC)s1	PLK1 PBD inh 27µM
COc1ccc(CCN2C(=O)C3C(C2=O)C2C=CC3C23CC3)cc1OC (stereo not given)	PLK1 PBD inh 23.8µM
O=C1C2C(C(=O)N1CCc1ccccc1)C1C=CC2C12CC2 (stereo not given)	none
C=C(c1nc2ccccc2s1)C1Cc2cccc3c2N(CCC3)C1 (stereo not given)	none (no result: VDR inhibitor, Vif-APOBEC3F blk, TSHR antagonist, PLK1 PBD inh)
NC(=O)COc1ccccc1C(=O)Nc1ccccc1	none (no result: VDR inhibitor, Vif-APOBEC3F blk, TSHR antagonist, PLK1 PBD inh)
COc1cc(NC(=O)COC(=O)CCCC2=NS(=O)(=O)c3ccccc3N2)cc(OC)c1	PLK1 PBD inh 21µM
COc1ccc(-c2cc(=Nc3ccc(C(=O)O)cc3)c3cc(C)ccc3o2)cc1	none
Cc1oncc1C(=S)Nc1ccccc1	PLK1 PBD inh 27µM
C=C1C2=CC(=O)OC(c3ccoc3)[C@]2(C)CCC1[C@]1(C)C=CC(=O)C(C)(C)C1CC(=O)OC (stereo not given in full)	VDR inhibitor 40µM (no result: Vif-A3G inh, Vif-APOBEC3F blk, TSHR antagonist, PLK1 PBD inh)
O=C(CSc1ncc(C(F)(F)F)cc1Cl)N1CCN(S(=O)(=O)c2ccc3ccccc3c2)CC1	VDR inhibitor inconclusive, PLK1 PBD inh 24µM
O=C(Cn1nc(Cl)nc1Cl)c1ccccc1	PLK1 PBD inh 17µM
O=C(CSc1nc2ccccc2c(=O)n1Cc1ccccc1)Nc1ccc(Br)cc1C(=O)O	VDR inhibitor inconclusive, PLK1 PBD inh 11µM
COCCC(=O)N1CCC(Oc2ccc(C(=O)N(C)C3CCCCC3)cc2)CC1	none
S=c1[nH]nc(-c2ccncc2)n1/N=C/C(Cl)=C\c1ccccc1	Vif-A3G inh inconclusive, PLK1 PBD inh 6.7µM
O=C(Cn1cc2c(n1)CCCC2)Nc1ccccc1Cl	PLK1 PBD inh 24µM
Cc1ccnc(NS(=O)(=O)c2ccc(NC(=O)C3COc4ccccc4O3)cc2)n1 (stereo not given)	VDR inhibitor inconclusive, PLK1 PBD inh 7.52µM
COc1ccccc1NC(=O)COc1ccc(C(F)(F)F)cc1[N+](=O)[O-]	PLK1 PBD inh 26.7µM (no result: TSHR antagonist)
O=C(COC(=O)CCCC1=NS(=O)(=O)c2ccccc2N1)Nc1ccccc1	none
c1coc(-c2ccc3ncnc(NCc4cccs4)c3c2)c1	none (no result: VDR inhibitor, Vif-A3G inh, Vif-APOBEC3F blk, PLK1 PBD inh)
CCC(=O)OCCNc1cc(SCCC(=O)OC)c2nonc2c1[N+](=O)[O-]	VDR inhibitor inconclusive, PLK1 PBD inh inconclusive
COC(=O)NC(c1ccccc1)c1c[nH]c2ccccc12 (stereo not given)	none (no result: Vif-A3G inh, Vif-APOBEC3F blk, TSHR antagonist, PLK1 PBD inh)
COc1cc(-c2noc(C)c2C#CCCN2C(=O)c3ccccc3C2=O)cc(OC)c1OC	none (no result: VDR inhibitor, Vif-APOBEC3F blk, TSHR antagonist, PLK1 PBD inh)
Oc1ccc(CNc2cccc(C(F)(F)F)c2)c2cccnc12	none (no result: VDR inhibitor, Vif-A3G inh, Vif-APOBEC3F blk, PLK1 PBD inh)
CC(=O)Nc1ccc(/C=C/c2ccnc3ccccc23)cc1	none (no result: VDR inhibitor, Vif-APOBEC3F blk, TSHR antagonist, PLK1 PBD inh)
CN(C)c1ccc(C(=O)Oc2cc(O/N=[N+](\[O-])N(C)C)c([N+](=O)[O-])cc2[N+](=O)[O-])cc1	none (no result: VDR inhibitor, Vif-APOBEC3F blk, TSHR antagonist, PLK1 PBD inh)
Cc1ccc(NS(=O)(=O)c2cc(-c3cnc(C4CC4)o3)ccc2C)cc1Cl	none (no result: Vif-A3G inh, Vif-APOBEC3F blk, TSHR antagonist, PLK1 PBD inh)
O=C(O)CN1C(=O)/C(=C\c2cccc(OCc3ccccc3F)c2)SC1=S	VDR inhibitor inconclusive, PLK1 PBD inh 30µM
O=C(O)CCN1C(=O)/C(=C\c2ccc(-c3nc4ccccc4s3)o2)SC1=S	PLK1 PBD inh 8.4µM
CCOC(=O)C1=C([Si](C)(C)C)c2ccccc2N(S(=O)(=O)C(F)(F)F)C1C(=O)OCC (stereo not given)	none (no result: Vif-A3G inh, Vif-APOBEC3F blk, TSHR antagonist, PLK1 PBD inh)
CC(C)N1CCc2c(sc(NC(=O)c3nc4ccccc4s3)c2C(N)=O)C1	Vif-APOBEC3F blk inconclusive
C[C@@H](CN1C2=NC[C@H](C)N2C[C@H]1Cc1ccc(O)cc1)NC(=O)CCC1CCCCC1	VDR inhibitor inconclusive
O=C(O)CN1C(=O)/C(=C\c2cccc(OCc3ccc(F)cc3)c2)SC1=S	VDR inhibitor 45µM, PLK1 PBD inh 27µM
O=C(COc1ccc(Cl)cc1Cl)NCCSc1ccc(Cl)cc1	PLK1 PBD inh 3µM
Fc1ccccc1NC(=S)NCCc1ccccc1	PLK1 PBD inh 2.99µM
CCn1nnnc1SCC(=O)Nc1cccc(NC(C)=O)c1	none
Cc1ccc(NC(=S)N(CCN(C)C)Cc2cccs2)c(C)c1	VDR inhibitor inconclusive, PLK1 PBD inh 8.4µM
O=C(COC(=O)c1ccc2ncsc2c1)NC(=O)C1CCCCC1	none (no result: Vif-APOBEC3F blk, TSHR antagonist, PLK1 PBD inh)
CN(C)/[N+]([O-])=N/Oc1cc(F)c([N+](=O)[O-])cc1[N+](=O)[O-]	none (no result: VDR inhibitor, Vif-APOBEC3F blk, TSHR antagonist, PLK1 PBD inh)
Cc1c(Cl)cccc1NC(=O)CCNC(=O)N1CC(=O)Nc2ccccc21	PLK1 PBD inh 27µM
C/C(=N/NS(=O)(=O)c1ccc(Cl)cc1)c1ccncc1	PLK1 PBD inh inconclusive
O=C(COC(=O)C1CCCCC1)Nc1ccccc1OC(F)F	VDR inhibitor inconclusive, PLK1 PBD inh 2.99µM
CC(C)[C@@H](CC(=O)N[C@@H]1CCNC[C@H]1C(=O)N[C@H](CC(=O)N[C@@H](CCC(=O)O)CC(=O)O)Cc1c[nH]c2ccccc12)NC(=O)C[C@H](CO)NC(=O)[C@@H]1CNCC[C@H]1N	none (no result: Vif-A3G inh, Vif-APOBEC3F blk, TSHR antagonist, PLK1 PBD inh)
CCn1c(Oc2ccccc2)nc2c1c(=O)n(C)c(=O)n2C	VDR inhibitor inconclusive, PLK1 PBD inh 27µM
COC(=O)Cc1ccc(O)c(N)c1	VDR inhibitor inconclusive, PLK1 PBD inh 9.5µM
Cn1sc2ccccc2c1=O	Vif-APOBEC3F blk inconclusive, PLK1 PBD inh 4.7µM (no result: VDR inhibitor, TSHR antagonist)
Cn1c(N2CCN(C(=O)Nc3ccc(C(F)(F)F)cc3)CC2)nc2ccccc21	VDR inhibitor inconclusive, PLK1 PBD inh 10.6µM
CCOC(=O)C(C)Sc1nc2c(c(-c3cccs3)c1C#N)CCC2 (stereo not given)	none
COc1cccc(CNC(=O)CCS(=O)(=O)c2cc3c4c(c2)CCN4C(=O)CC3)c1	none (no result: TSHR antagonist, PLK1 PBD inh)
C=C(C(=O)c1ccccc1)C(C)C(=C)C(=O)c1ccccc1	VDR inhibitor 79µM, Vif-A3G inh 5µM, Vif-APOBEC3F blk inconclusive
Cc1ccc(SCC(=O)N2CCCC2)cc1	none
Cc1ccccc1NC(=O)COC(=O)Cc1ccsc1	PLK1 PBD inh 27µM
[O-][n+]1ccccc1SSc1cccc[n+]1[O-]	VDR inhibitor 5.62µM (no result: Vif-A3G inh, Vif-APOBEC3F blk, TSHR antagonist, PLK1 PBD inh)
Cc1cccc(N2CCN(C(=O)C(C)C)CC2)c1C	PLK1 PBD inh 30µM
CC(=O)Nc1ccc(S(=O)(=O)NCC(CCC(=O)O)C(F)(F)F)cc1 (stereo not given)	VDR inhibitor inconclusive, PLK1 PBD inh 13µM
